Source: PubChem BioAssay (NCI)
The panel holds about 79,000 compounds, 15% with a hit somewhere; the sample as a whole holds those more often. A number with no mark means an inactive call. Calls of active or inactive are those of the source. Cut-off read from the data, not from the text of the source: active = growth inhibition above about 70%; inactive = the rest.

Assay: NCI Yeast Anticancer Drug Screen. Data for the cln2 rad14 strain (AID 165);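 note: 0% = growth equal to vehicle treated cultures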
Settings: S. cerevisiae cln2 rad14 strain, at 50.0 µM (retest, dose inferred, filed as 5.0), active compounds read high
Outline: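 Compounds are applied to the cln2 rad14 yeast strain, and growth is then compared with that of vehicle-treated cultures to give inhibition.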
For `O=C1C(N=Nc2ccccc2)=C(O)C2C3C=CC(C3)C12` (centres undefined), the growth inhibition was 98% (active).
In the case of `CC1CCCC(C(O)(C(=O)O)C2CCCC(C)C2)C1` (centres undefined), the growth inhibition is reported as 98% (active).
For `Cc1c(Cl)ccc2c1NC(=O)C2(O)CC(=O)c1ccc(Cl)cc1` (centres undefined), the growth inhibition was 98% (active).
For `Cc1cc2c(=O)[nH]c(N)nc2nc1C`, the growth inhibition was -5%.
With `C=C1C(=O)O[C@@H]2C[C@@]3(C)CCC[C@H](C)C3=C[C@H]12` the growth inhibition was 64%.
Work on `CCC(=NCCCCCCN=C(CC)c1cc(C)cc([N+](=O)[O-])c1O)c1cc(C)cc([N+](=O)[O-])c1O.[Fe]` yielded a growth inhibition of 49%.
With `CCCCN(CCCC)CC(O)c1cc(-c2ccc(Cl)cc2)nc2c(Cl)cccc12` (centres undefined) the growth inhibition was -13%.
`COc1ccc2c(c1)CC/C(=C\c1ccc(OCCN(C)C)cc1)C2=O` gave a growth inhibition of -3%.
For `CCOC(=O)c1cc2c(nc1NCc1ccc(OC)c(OC)c1)/C(=C/c1ccccc1)CCCC2`, the growth inhibition was 84% (active).
For `CSCS(=O)C[C@H](CO)NC(=O)/C=C/c1c(C)[nH]c(=O)[nH]c1=O` (some centres undefined), the growth inhibition was 95% (active).
Compound `CCOC(=O)c1c(N)sc2c1CCCCC2` has a growth inhibition of -52%.
Compound `Cc1cc(N)c(C)c2c1[nH]c1ccc(Br)cc12` has a growth inhibition of 58%.
With `N=C(N)Sc1ccc([N+](=O)[O-])cc1Cl` the growth inhibition was 89% (active).
`COc1c(OC)c(C2(O)C(=O)N(C)c3ccccc32)c(OC)c(OC)c1C1(O)C(=O)N(C)c2ccccc21` (centres undefined) gave a growth inhibition of -2%.
For `Fc1cccc(NC(=S)SCc2ccc(Cl)cc2)c1`, the growth inhibition was 99% (active).
`Cc1ccc(/C=N/NS(=O)(=O)c2ccccc2)c(C)c1` gave a growth inhibition of 42%.
`CCCCCCCCCCCCNC(=O)C[n+]1cccc(C(=O)N(C)C)c1` gave a growth inhibition of 13%.
Work on `CN(C)C(=S)/N=c1\ss/c(=N\S(=O)(=O)c2ccccc2)n1-c1ccccc1` yielded a growth inhibition of -21%.
For `O=C(NCCCl)Nc1c2ccccc2nc2ccccc12`, the growth inhibition was 23%.
Work on `COc1ccccc1NC(=O)/C(=C/c1ccccc1)C(C)=O` yielded a growth inhibition of 21%.
With `Oc1[nH]c2ccccc2c1N=NC(=S)NCc1ccccn1` the growth inhibition was 99% (active).
`c1cc2c(cc1CCCCCCCCCCc1ccc3c(c1)CCC3)CCC2` gave a growth inhibition of 0%.
Compound `C=Cc1ccccc1C1(O)C=CC(OC)(OC)C=C1` has a growth inhibition of 31%.
`CN(C)CC1CCc2c(ccc3ccccc23)C1=O` (centres undefined) gave a growth inhibition of 46%.
With `CCCCC(C)(C)OC(=O)Nc1ccc(Br)cc1` the growth inhibition was 96% (active).
`O=C(Nc1ccc(F)c(Cl)c1)Oc1ccc(Br)cc1Br` showed a growth inhibition of 6%.
Compound `CCO/C=C1\N=C(C(O)(c2ccc(Cl)cc2)c2ccc(Cl)cc2)OC1=O` has a growth inhibition of -1%.
With `O=C1c2ccccc2C(O)(c2ccccc2)c2c(Cl)cccc21` (centres undefined) the growth inhibition was 21%.
Work on `Nc1ccccc1-c1nc2c(ccc3ccccc32)[nH]1` yielded a growth inhibition of -10%.
With `CCCCCCCCCCCCCCNCCN` the growth inhibition was 97% (active).
For `CC(C)CCCC(C)C1CCC2C3CC=C4OC(=O)CCC4(C)C3CCC12C` (centres undefined), the growth inhibition was 93% (active).
For `CC(Br)C(=O)c1ccc2cc(Cl)c3ccccc3c2c1` (centres undefined), the growth inhibition was 99% (active).
In the case of `N#CSc1ccc2nc(NCO)sc2c1`, the growth inhibition is reported as 89% (active).
For `c1ccc2c3[nH]c(c2c1)=Nc1ccc(cc1)-c1nc2ccc(cc2o1)N=c1[nH]c(c2ccccc12)=Nc1ccc2nc(oc2c1)-c1ccc(cc1)N=3`, the growth inhibition was 81% (active).
`CCOc1ccc2nc(NC(=O)c3c/c(=N\NC(=O)C[N+](C)(C)C)c4ccc(O)cc4o3)sc2c1` gave a growth inhibition of 61%.
`C[C@@H]1CC=C[C@@H](NC(=O)OCc2ccccc2)[C@H]1C=O` showed a growth inhibition of 12%.
In the case of `O=C(/C=C/c1cccc([N+](=O)[O-])c1)CCl`, the growth inhibition is reported as 98% (active).
For `CCC[CH2][Sn]([CH2]CCC)([O]C(=O)c1cccc(F)c1F)[O]C(=O)c1cccc(F)c1F`, the growth inhibition was 55%.
With `O=C(O)CCC(=O)NNc1ccccc1` the growth inhibition was 81% (active).
